Screens from PubChem BioAssay.
Imprint erasure – genomic imprint erasure induction; Potency, µM (titrated, usually from 60.7 µM), without a hit: at the top dose activity change, positive = activation, hits mostly activators; mouse ES Peg3-LacZ reporter, beta-gal luminescence, 40 h; hit rate 0.02% among 110,000
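Imprint erasure is scored as LacZ activity from the silenced maternal Peg3 allele in feeder-free female ES cells cultured 40 h with LIF. Luminescence is normalized to in-plate negative controls and fitted to the Hill equation.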
IkB sig inh – inhibitors of IkB signaling in ABC-DLBCL cells; ABC-DLBCL IkBa-CBG/CBR dual luciferase ratio, 4 h; response scale: scaled: untreated 0%, proteasome inhibitor 100%; Potency, µM (doses to about 57.1 µM), for the others: at the top dose IkBa stabilization activation; hit rate 0.04% among 110,000; active means well fitted curve in the direction sought with a large enough effect in the signal ratio, not every such curve was filed as active; inconclusive means small, poorly fitted or top-dose-only effect, or a change in a side signal; the % refers to the signal ratio;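 further: the direction sought is a rising ratio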
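Luminescence ratio of IκBα-fused green versus native red beetle luciferase in OCI-Ly3 cells, 4 h post-doxycycline with compound; red signal alone, scaled from basal (0%) to zero light (-100%), flagged nonspecific or cytotoxic effects.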
p53ts 39C kill – p53ts cell cytotoxicity, nonpermissive temperature; H1299-p53A138V viability at 39C, ATP luminescence, 24 h; Potency, µM (series often up to 46.1 µM), for the others: at the highest dose activity change, negative = cell killing, hits mostly cytotoxic; hit rate 1.5% among 130,000; AID 902; further: on the % scale 0 is the no-effect control and ±100 the full control effect; nearly all actives have a fitted effect of over 55% in size
p53ts 32C tox – cytotoxicity in p53ts cells at permissive temperature | H1299-p53A138V at 32C, ATP luminescence viability, 24 h | Potency, µM (highest dose often 46.1 µM), without a hit: top-dose activity change, negative = cytotoxicity, actives largely listed as cytotoxic | hit rate 0.93% among 130,000;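 further: 0% = DMSO and -100% = full killing by reference compound; nearly all actives have a fitted effect of over 55% in size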
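ATP-content luminescence (ATPlite) read-out after 24 h compound exposure at 32C in H1299-p53A138V cells (600/well). Tested up to 46 uM. Normalized to DMSO (0%) and 100 uM tamoxifen (100% killing); Hill-fit AC50.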
Numbers without * were called inactive; ? = inconclusive; · = no result given; [ ] = dose if it differs, or a comment. Only some compounds are listed: those with a hit (about 1.7% of all), similar ones and a draw of the others. Unless noted, the call rests on the fitted dose curve; in most records, active means well fitted curve in the direction sought with a large enough effect; inconclusive means small, poorly fitted or top-dose-only effect, or another doubt; inactive means no such curve, though single readings can be large; an effect the other way counts as inactive or inconclusive. Potency means the concentration at half of the fitted maximal effect.

SMILES | Imprint erasure | IkB sig inh | p53ts 39C kill | p53ts 32C tox
COc1ccc(/C=N\n2nnc3ccccc32)cc1 | -94.2% | ? | 10µM* | 12.6µM*
Cn1c(SCc2ccc(F)cc2)nc2ccc(C(=O)NCc3cccc(Cl)c3)cc21 | -12.6%[10.9 µM] | ? | -18.6% | 9.5%
O=c1c(-c2cccs2)nc2cnc(N3CCNCC3)nc2n1CCc1ccccc1 | -37.4% | 0.0%[11.4 µM] | 15.8µM* | ?
Cc1cc(OCCCn2c(CCNC(=O)C3CCCCC3)nc3ccccc32)ccc1Cl | -13.8%[10.9 µM] | ? | 12.6µM* | ?
CC(=O)O[C@@H]1CC[C@]2(C)[C@H]3CC[C@]4(C)[C@H](C[C@H]5CCCC[C@@]54C(C)=O)[C@@H]3CC(=O)[C@@]2(O)C1 | · | 0.7%[11.4 µM] | · | ·
Cc1cccc(NC(=O)c2cc3ccccc3o2)c1 | -82.8% | ? | 10µM* | 12.6µM*
Cc1ccc(-n2ncc3c(NC(C)c4ccccc4)ncnc32)cc1 (stereo unspecified) | -12.1%[10.9 µM] | ? | ? | ?
CCS(=O)(=O)c1ncc(Cl)c(C(=O)Nc2ccc(S(=O)(=O)N(C)c3ccccc3)cc2)n1 | -41.0%[10.9 µM] | ? | 3.16µM* | ?
Cc1ccc(C(=O)Nc2ccc(Cl)cn2)cc1 | -67.2% | ? | ? | 7.94µM*
COc1ccc(C(O)C(CN2CCOCC2)c2ccccc2)cc1F (stereo unspecified) | -5.1% | -0.5% | -3.8% | -6.3%
CN1CCc2c(cc(O)c(O)c2Cl)[C@H](c2cccc(Cl)c2)C1 | · | 8.5% | -1.3% | -16.1%
CC(C)Nc1ccc(-c2nc(-c3ccccn3)no2)cc1[N+](=O)[O-] | -15.9%[10.9 µM] | 0.1% | -2.8% | -9.2%
Nc1nc(Cl)nc2c1ncn2[C@@H]1O[C@@H](CO)[C@@H](O)[C@H]1O | · | ? | 12.6µM* | 15.8µM*
O=C(Cc1ccc(Cl)cc1)Nc1ccc2oc(-c3ccc(F)cc3)nc2c1 | -10.9%[10.9 µM] | 10.7% | -5.0% | -11.5%
COc1ccccc1CCNC(=O)C(=O)NCC(c1ccco1)S(=O)(=O)c1ccc(C)cc1 (stereo unspecified) | -10.7%[10.9 µM] | ? | 0.6% | 3.3%
O=C1[C@@H]2[C@@H]3C=C[C@H]([C@@H]2C(=O)N1CN1CCSCC1)[C@@H]1[C@@H]2C(=O)N(CN4CCSCC4)C(=O)[C@@H]2[C@H]31 | · | -0.2%[11.4 µM] | 8.9%[9.22 µM] | 2.6%[9.22 µM]
Cc1ccc(Cl)cc1N | -3.0% | 1.3% | 0.2% | 5.3%[1.84 µM]
COc1cccc(C(=O)Nc2ccc(C(=O)O)cc2)c1 | -90.1% | 10.7% | -0.8% | 9.8%
Cc1ccccc1CCNC(=O)c1ccc2c(c1)nc1n2CCOC1 | -14.9%[10.9 µM] | -0.7% | 6.31µM* | 7.94µM*
O=C(O)[C@@H]1[C@H](C(=O)O)[C@H]2C(=O)C=C[C@H]1N2Cc1ccccc1 | -18.6%[10.9 µM] | 3.98µM* | 1.9%[9.22 µM] | 5.8%[9.22 µM]
CCOc1ccc(S(=O)(=O)NCCc2csc3nc(-c4cccc(C)c4)nn23)cc1 | 12.5%[10.9 µM] | 3.4% | -22.0% | -5.9%
Cc1ccccc1Nc1nn2c(=O)c3ccc(C(=O)NCc4cccs4)cc3nc2s1 | 4.9%[10.9 µM] | ? | -8.1% | -14.6%
Cc1ccccc1OCC(=O)Nc1ccc2nc(SCC(=O)N3CCCC3)sc2c1 | -13.1%[10.9 µM] | ? | -25.3% | ?
Clc1ccc2c(c1)C1OCCC1C(c1ccco1)N2 (stereo unspecified) | · | ? | 10µM* | 7.94µM*
CCc1ccc(NC(=O)Cn2c(=O)n(-c3ccc(OC)cc3)c(=O)c3ccc(C(=O)NCc4ccc(C)cc4)cc32)cc1 | -5.6%[10.9 µM] | 1.3% | 3.16µM* | 10µM*
SMILES | Imprint erasure | IkB sig inh | p53ts 39C kill | p53ts 32C tox
CN(C)c1ccc(/C=c2\sc3n(c2=O)CCCN=3)cc1 | -78.9% | ? | 12.6µM* | 12.6µM*
CCOC(=O)c1ccc(N=c2sc(C(=O)OC)cc(=O)n2CCCN2CCOCC2)cc1 | -30.9% | ? | 104.9% | 18.1%
CN(C(=O)c1ccncc1)c1nnc(-c2ccccn2)s1 | -34.0% | -2.9% | -10.8% | -5.3%
CC(C)c1ccc(Cn2ccc3c4c(N)nc(NC5CC5)nc4ccc32)cc1 | -26.0% | -0.1% | 31.6µM* | ?
CCc1nnc(NC(=O)CSc2nc3c(cc2C#N)CCCC3)s1 | 16.5% | -0.4% | 1.58µM* | 0.794µM*
Cc1ccc(NC(=O)c2ccc(=O)n(Cc3ccccc3C)c2)c(C)c1 | -8.5%[10.9 µM] | 0.1% | -24.9% | -2.4%
Oc1ccc(/C=C\c2cc(O)cc(O)c2)cc1 | -70.3% | -0.4% | 7.94µM* | 7.94µM*
CCCC(c1nnnn1Cc1ccc(F)cc1)N1CCN(C2CCCCC2)CC1 (stereo unspecified) | 3.6% | 0.5% | 20µM* | ?
Cc1ccccc1NS(=O)(=O)c1ccc2[nH]cc(C(=O)N3CCCC3)c(=O)c2c1 | -10.4%[10.9 µM] | 0.1% | 6.2% | 1.9%
COc1cccc(-c2nc(-c3ccc(Br)o3)no2)c1 | -9.7%[10.9 µM] | 3.9% | 12.6µM* | ?
Clc1ccc(-c2nnc(-c3ccccc3)o2)c(Cl)c1 | -31.4% | ? | 10µM* | 7.94µM*
Cc1cc2cc3c(cc2nc1SCC(=O)N1c2ccccc2CC1C)OCO3 (stereo unspecified) | · | · | 6.7% | 0.5%
CC(C)Nc1ncnc2c1cnn2-c1ccc(Cl)cc1 | -27.8% | ? | 15.8µM* | 12.6µM*
COc1cccc(-c2cc(=O)c3ccccc3o2)c1N | -67.4% | -0.4% | 5.01µM* | 7.94µM*
COc1ccccc1-c1cc(C(=O)NCc2ccccc2)c2c(-c3ccc(C)cc3)[nH]nc2n1 | -16.4%[10.9 µM] | 1.2% | -5.4% | 7.1%
Cc1ccc(CNC(=O)c2ccc(Cn3c(=O)c4ccccc4n(CC(=O)Nc4ccc(C)cc4C)c3=O)cc2)cc1 | -24.3%[10.9 µM] | ? | ? | -16.3%
CC(C)(C)C(=O)NCCc1nc2ccccc2n1CCCCOc1ccc(Cl)cc1 | -6.9%[10.9 µM] | ? | 31.6µM* | 6.4%
CCCCOc1ccc(C(=O)N(Cc2ccc(C(C)C)cc2)C2CCS(=O)(=O)C2)cc1 (stereo unspecified) | -7.2%[10.9 µM] | ? | -23.3% | 10.1%
COc1cccc(NC(=O)c2sc3nc(C)c(C(=O)Nc4ccc(C)cc4C)c(-c4cccs4)c3c2N)c1 | ? | ? | -8.3% | 4.5%
CCOC(=O)c1[nH]c2ccc(OC)cc2c1NC(=S)N1CCN(c2cccc(C)c2C)CC1 | · | · | ? | 11.2µM*
CC(C)c1ccc(OC(=O)c2cc(-c3ccc(Cl)cc3)on2)cc1 | 11.9%[10.9 µM] | -0.8% | 11.9% | 3.9%
O=c1cc(-c2ccc(O)c(O)c2)oc2ccccc12 | -49.4% | · | 8.6% | -1.1%
